In all, about 68,000 sequences were measured (“fluorescence intensity (a.u.)”: median about 9,100, highest 2% from about 16,000 on). The entries come from a sample that favours the highest values as a whole.
The sequences below were run against OsWRKY34 (Oryza sativa, UniProt Q0JBA9 1-250) (assay: protein-binding microarray (RPBM); PBS, 2% BSA, 51.3 ng/ul salmon testes DNA, 50 uM zinc acetate, 200 nM TF, 25 C, 1 h; high values mean tight binding). Conditions: protein: recombinant; tags: N-terminal polyhistidine and DsRed monomer fusion (pET32a); label: CyDye5-dUTP incorporated in the synthesized complementary strand; 3' TTTTT single-stranded linker to array surface; dsDNA, one strand shown.
Outline: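 Per-feature fluorescence intensity (arbitrary units), read on an Axon 4000B scanner, is the binding signal. Transcription factors carrying an N-terminal polyhistidine tag and DsRed fusion were expressed in E. coli BL21-CodonPlus and purified on Ni–NTA. A custom Agilent array, made double-stranded by primer extension with Cy5-dUTP and blocked with 2% BSA, was incubated with 200 nM protein in PBS, 2% BSA, salmon testes DNA and 50 µM zinc acetate at 25 °C for 1 h and then washed.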

Sequence of OsWRKY34 (Q0JBA9 entry or part of it): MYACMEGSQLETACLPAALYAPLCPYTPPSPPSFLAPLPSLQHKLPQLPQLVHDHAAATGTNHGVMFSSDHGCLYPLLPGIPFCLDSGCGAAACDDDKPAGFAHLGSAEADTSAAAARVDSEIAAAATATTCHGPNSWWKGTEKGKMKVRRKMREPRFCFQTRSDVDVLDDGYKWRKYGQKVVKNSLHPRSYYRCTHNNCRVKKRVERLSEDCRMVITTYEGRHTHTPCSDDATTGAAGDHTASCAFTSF

Sequence | binding signal
CTCCACTGCTCTGATGCTCTCTCTCTCTCTCTCTTCACGCCGGAGTCACCTAGTGCAG | 10800 fluorescence intensity (a.u.)
ATGCACCACTGTTCCTGTCCTGGCTTTGCACAACATCCATCGGAGTCACCTAGTGCAG | 13300 fluorescence intensity (a.u.)
AATTTTGATAGATGTGGGATGTGTTGTAATTTGTAAATTTCGGAGTCACCTAGTGCAG | 8270 fluorescence intensity (a.u.)
GTTGTTCTTGGCGGCTAGGTCGTGGGGTTTTCTTGTTTCGCGGAGTCACCTAGTGCAG | 22800 fluorescence intensity (a.u.)
TGCACACATGCACACACGCGCGCGCTGCTGCTGCTGCTGACGGAGTCACCTAGTGCAG | 8160 fluorescence intensity (a.u.)
AGCCAGCCCAAAAGCCACGCCGTCCACTCCATCTCCGCCTCGGAGTCACCTAGTGCAG | 8440 fluorescence intensity (a.u.)
TTTGGTTGCTTGCCTTCTTTATCGGCAAAATTTGCTATAGCGGAGTCACCTAGTGCAG | 8970 fluorescence intensity (a.u.)
GTTTCAAAATATTTGACACCGTTGACTTTTTAGTACGTGTCGGAGTCACCTAGTGCAG | 19100 fluorescence intensity (a.u.)
ACTCTATTTAGATATTTTCCCACGCATCCGTCTCCTCCTCCGGAGTCACCTAGTGCAG | 9420 fluorescence intensity (a.u.)
CCCACACCACCTCGCCCAATTAAACCCTCACCCATTCTTTCGGAGTCACCTAGTGCAG | 9140 fluorescence intensity (a.u.)
ATTCGTGCTCAGTTGTTTCTTTTCCAACTCCGGCGTCCTCCGGAGTCACCTAGTGCAG | 8150 fluorescence intensity (a.u.)
ACGGGGACAGGGAGAGGAGCGGGGATTTTGTGGCGGGAGACGGAGTCACCTAGTGCAG | 9460 fluorescence intensity (a.u.)
GGTGTGATATATCTGGTTTTGTGGTTCGGTGGGGTAATTCCGGAGTCACCTAGTGCAG | 22000 fluorescence intensity (a.u.)
AGGAGGGCGGGGTCGTCGTCGTCCGGGGTGGTGGTGGCCGCGGAGTCACCTAGTGCAG | 17000 fluorescence intensity (a.u.)
TTGTGTGTTCTTCCATCTGGCAATGGCATCTGCAGCAGCACGGAGTCACCTAGTGCAG | 9530 fluorescence intensity (a.u.)
ACCTCGTACCTCGCCGCTGTTCCGTTCCGTGCTCTGTGTCCGGAGTCACCTAGTGCAG | 18700 fluorescence intensity (a.u.)
CTTCTCCTCTAGTCTGTGGTTGGCTGGCGATGGTGGCTTGCGGAGTCACCTAGTGCAG | 8820 fluorescence intensity (a.u.)
TGGGAAGTACATATGTAATGTTGTTTATTTATTTTTGTTTCGGAGTCACCTAGTGCAG | 9860 fluorescence intensity (a.u.)
AACGTTTGATTTTTCATTTCTCTTATTACTGACTTATTTACGGAGTCACCTAGTGCAG | 9850 fluorescence intensity (a.u.)
CTTTCTTTATTTCAAAAGTATGATACCGTTGACTTTTCACCGGAGTCACCTAGTGCAG | 24900 fluorescence intensity (a.u.)
TGAGTCCTTACCTCTCTCTCTCCAATGTTCGTCTGCGGCACGGAGTCACCTAGTGCAG | 8390 fluorescence intensity (a.u.)

Sequence | binding signal
TTAACTTTTACTCTAATTTATTCTCCTGTACCTTTTTATACGGAGTCACCTAGTGCAG | 8250 fluorescence intensity (a.u.)
AAACCATTTTTTTTATCTATTATCCTTTGACTGTTTAATTCGGAGTCACCTAGTGCAG | 10500 fluorescence intensity (a.u.)
CCATTAGTAAGTTCTCTCGTGGCCCAATACTCTCTTGATGCGGAGTCACCTAGTGCAG | 8840 fluorescence intensity (a.u.)
GCATCCTTTTCATTGGCCTTTGCGTGTAATTTGGGGCATGCGGAGTCACCTAGTGCAG | 9230 fluorescence intensity (a.u.)
AGAAGGAGAAGGCGGGGAGAGGCGGGGCGGCCACGGGAGACGGAGTCACCTAGTGCAG | 12500 fluorescence intensity (a.u.)
CACACCACACACTGATGCAACGGCACTTAAGCGCACGAAGCGGAGTCACCTAGTGCAG | 8060 fluorescence intensity (a.u.)
TGTCGTCCTTCAGGCCAACTTTGTCTTCCTTTGTTTCGACCGGAGTCACCTAGTGCAG | 16400 fluorescence intensity (a.u.)
ATGAGTATATATAAGCTTAGTCTCTTTTCTTTTCTTTCTTCGGAGTCACCTAGTGCAG | 8940 fluorescence intensity (a.u.)
GGGAGGGCAACTGAAGAGGAGTGGCGAGGGAGGGCTTTTGCGGAGTCACCTAGTGCAG | 12200 fluorescence intensity (a.u.)
CTTTTTTGGGTGATTTTTTTTCACTTGGGGTGGGTGATAACGGAGTCACCTAGTGCAG | 21800 fluorescence intensity (a.u.)
CTGCTAGCCCGGTTAATCTACCAAAACCCGTCTTGATTTACGGAGTCACCTAGTGCAG | 9070 fluorescence intensity (a.u.)
GCTTCCTTGTCCGATTTGGTGGTTGATTCGTGTTTTTGCTCGGAGTCACCTAGTGCAG | 9300 fluorescence intensity (a.u.)
TCTGTTATATTTACTATCCATACTATACGTGTAAATTTTACGGAGTCACCTAGTGCAG | 10200 fluorescence intensity (a.u.)
CACATTGCGTCTTGTAGTCTGTATTGTAGCTGACTATATACGGAGTCACCTAGTGCAG | 8820 fluorescence intensity (a.u.)
TTGGGTTGGGTCTTGGGTTTGGTGGTTTGAATTTGGTGTGCGGAGTCACCTAGTGCAG | 13100 fluorescence intensity (a.u.)
TTCCTCCATCCATTTTGTCAACTCCTCTCCGCTTTTCATCCGGAGTCACCTAGTGCAG | 9640 fluorescence intensity (a.u.)
ACACACCGCGGGTTGGAGGAGGAGGAGGAGGAGGTAGGGGCGGAGTCACCTAGTGCAG | 10500 fluorescence intensity (a.u.)
TTTTTCTTTTCTTTTTTGCTTTTGAATTGTGGGGTTGTAACGGAGTCACCTAGTGCAG | 8790 fluorescence intensity (a.u.)
CTATATTCGAGGGAGTCCTTGTGGACTTTTTCCTTCTTTCCGGAGTCACCTAGTGCAG | 9390 fluorescence intensity (a.u.)
ATGTGATTAAATGGAGGGTTTTCGGGGAGGGTTTTCGGGGCGGAGTCACCTAGTGCAG | 24100 fluorescence intensity (a.u.)
GTCTTCTCTGTTCTTCTTCAGATGGCGAAAGCTCTCACCACGGAGTCACCTAGTGCAG | 10400 fluorescence intensity (a.u.)

— article PMC7819943, “Rice protein-binding microarrays: a tool to detect cis-acting elements near promoter regions in rice”
